The list is not random: actives were taken first. Their share in the collection is about 27%.
sEH inh: soluble epoxide hydrolase (human) inhibition. recombinant human sEH enzymatic activity assay. 91,000 tested, 0.34% active. P34913. inhibition, % at 2 µM; in the data active = inhibition above about 80%
CYP2C9 inhib: inhibitors of human CYP2C9 | 96,000 tested, 20% active | AID 777 | CYP2C9 Supersomes, luciferin-H conversion, luminescence | inhibition, % at 5 µM | P11712;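 active = blocking of liver enzyme CYP2C9 beyond about 50% at 5 µM, limit read from the data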
sEH act: activators of human soluble epoxide hydrolase; activation, % at 2 µM; purified human sEH enzymatic activity, activator screen; P34913; 91,000 tested, 0.04% active; in the data active = activation above about 37%
CYP2C9 activ: increases human cytochrome P450 2C9 activity; P11712; recombinant CYP2C9, luciferin-H conversion, luminescence; active compounds read high; factor 1 = untreated enzyme, 0 = blocked; activation factor at 5 µM; 96,000 tested, 1.4% active;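 active = activation factor of 2 or more for CYP2C9 at a 5 µM dose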
CYP2C19 activ: increases human CYP2C19 enzyme activity. P33261. recombinant CYP2C19, luciferin-H EGE luminescence; active compounds read high; 0 = fully inhibited enzyme, 1 = untreated enzyme. activation factor at 5 µM. 96,000 tested, under 10 active. AID 1025;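 active = activation factor of at least 2 at 5 µM in the primary screen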
Target sequence (P33261 whole entry, looked up): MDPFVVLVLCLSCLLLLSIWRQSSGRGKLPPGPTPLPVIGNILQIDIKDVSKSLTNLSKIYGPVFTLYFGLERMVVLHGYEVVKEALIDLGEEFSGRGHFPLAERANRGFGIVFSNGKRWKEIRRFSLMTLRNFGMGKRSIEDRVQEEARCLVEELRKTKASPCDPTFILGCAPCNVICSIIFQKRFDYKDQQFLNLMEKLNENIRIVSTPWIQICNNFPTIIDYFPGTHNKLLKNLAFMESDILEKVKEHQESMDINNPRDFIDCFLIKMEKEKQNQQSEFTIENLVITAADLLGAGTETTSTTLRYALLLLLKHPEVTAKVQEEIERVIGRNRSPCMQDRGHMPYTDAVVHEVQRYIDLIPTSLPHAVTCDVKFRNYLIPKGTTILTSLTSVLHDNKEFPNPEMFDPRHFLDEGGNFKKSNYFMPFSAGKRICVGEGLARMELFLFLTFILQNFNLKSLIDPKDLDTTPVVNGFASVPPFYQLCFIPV
CYP2C19 inhib: blocks human cytochrome P450 2C19; P33261; CYP2C19 Supersomes, luciferin-H EGE luminescence, 30 min; inhibition, % at 5 µM; 96,000 tested, 21% active; AID 778;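 active = CYP2C19 inhibition above a set limit at 5 µM in the primary screen, cut at about 50% in these data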
Numbers stand for hits; i = inactive; nt = no result shown.

SMILES	sEH inh	CYP2C9 inhib	sEH act	CYP2C9 activ	CYP2C19 activ	CYP2C19 inhib
Cc1cc(Cl)ccc1OCC(=O)Nc1ccccc1N1CCOCC1	i	94.5	i	i	i	91.2
Cc1csc(N(C(=O)c2cccc(S(=O)(=O)N3CCCC3)c2)c2ccccc2)n1	i	i	i	i	i	i
O=C(/C=C/c1cccs1)c1ccc(NC(=O)c2cccc(Br)c2)cc1	i	i	i	i	i	i
COC(=O)c1ccccc1NC(=O)CSc1nccn1C	nt	i	nt	i	i	85.3
Cc1ccccc1N(CC(=O)Nc1ccccc1C(=O)O)S(C)(=O)=O	i	89	i	i	i	i
O=C(c1ccco1)N1CCN(C(=O)c2cc(-c3ccccn3)nc3ccccc23)CC1	nt	i	nt	i	i	i
CCOc1ccccc1C(=O)Nc1ccc(S(=O)(=O)N2CCOCC2)cc1	i	i	i	3.3	i	54.3
O=c1c2ccccc2nc(-c2ccccc2)n1Cc1ccco1	i	i	i	i	i	i
CCOc1ccccc1N(CC(=O)OC)S(C)(=O)=O	i	i	i	i	i	i
CC1CCCC(NC(=O)COC(=O)c2cc(S(=O)(=O)N3CCCCC3)ccc2N2CCOCC2)C1C (stereo unspecified)	i	82	i	i	i	78
COc1ccc(CNC(=O)CN(C(=O)c2ccc(CN3CCOCC3)o2)C2CCCC2)cc1	i	nt	i	nt	nt	nt
COC(=O)C1=C(N)Oc2cc(C)n(CCN3CCOCC3)c(=O)c2C1c1cccnc1 (stereo unspecified)	nt	i	nt	i	i	71.2
OC(C#Cc1ccccn1)c1cccs1 (stereo unspecified)	i	i	i	i	i	i
COc1ccc(CN(C(=O)c2nsc(Cl)c2Cl)C(C(=O)NC2CCCCC2)c2ccc(OC)cc2)cc1 (stereo unspecified)	i	58	i	i	i	51
CCn1c(-c2cc(-c3ccc(OC(C)C)cc3)nc3ccccc23)n[nH]c1=S	i	96	i	i	i	74
COc1ccc(NC(=O)C(C)N2c3cccc4cccc(c34)S2(=O)=O)cc1 (stereo unspecified)	i	i	i	i	i	67
Cc1cc(C(=O)NC(C)c2ccncc2)cs1 (stereo unspecified)	i	i	i	i	i	i
Cc1ccc(S(=O)(=O)N2CCCC2C(=O)NC2=NCCS2)cc1 (stereo unspecified)	i	i	i	i	i	i
COc1ccc(-c2n[nH]c(=S)n2CC(C)C)cc1	i	56.1	i	i	i	78.5
Cc1c(NC(=O)NC(C)N2C(=O)C3C4C=CC(C4)C3C2=O)c(=O)n(-c2ccccc2)n1C (stereo unspecified)	i	i	i	i	i	i
O=C(Nc1ccc(Cl)cc1)N[C@@H]1c2c(ccc3ccccc23)OC[C@@H]1CO	nt	i	nt	i	i	i
CCOC(=O)C1=C(C)N2C(=C(C#N)[C@@H]1c1ccc(C(=O)OC)cc1)SC[C@@]2(O)C(C)(C)C	nt	98	nt	i	i	97
Cc1ccc(NC(=O)CSc2nnc(CNC(=O)c3c(F)cccc3Cl)o2)cc1	i	73.3	i	i	i	i
COc1ccccc1Nc1ncnc2nc[nH]c12	i	i	i	i	i	i
N#CCCCSc1nnc(-c2ccc(Cl)cc2)n1-c1ccccc1	nt	50	nt	i	i	i
SMILES	sEH inh	CYP2C9 inhib	sEH act	CYP2C9 activ	CYP2C19 activ	CYP2C19 inhib
CC(=O)NC1CSCC1OC(C)=O (stereo unspecified)	i	i	i	i	i	i
CCCn1c(=NC(=O)c2ccc3c(c2)OCO3)c(C#N)cc2c(=O)n3cccc(C)c3nc21	nt	i	nt	i	i	i
CC1Cc2nc(SCC(=O)Nc3ccc4c(c3)OCO4)n(Cc3ccccc3)c(=O)c2S1 (stereo unspecified)	i	75	i	i	i	84
CCOC(=O)Cn1c(N2CCOCC2)nc2c1c(=O)[nH]c(=O)n2C	i	i	i	i	i	i
Cc1ccc2[nH]c3c(=O)n(CCN4CCOCC4)cnc3c2c1	i	i	i	i	i	i
CC(=O)Nc1ccccc1-c1nc2ccc(C(=O)N3CCN(c4cc(C)ccc4C)CC3)cc2[nH]c1=O	i	99	i	i	i	70
Cn1c(SCC(=O)Nc2ccc(N3CCOCC3)c(Cl)c2)nnc1-c1ccccc1	i	nt	i	nt	nt	nt
CC(C)(C)n1nnnc1C(c1cccs1)N1CCCc2ccccc21 (stereo unspecified)	i	i	i	i	i	i
CN(CCc1ccccn1)c1ncnc2[nH]ncc12	i	i	i	i	i	i
CCOC(=O)Cc1csc(NC(=O)c2sc3nc4c(C)cc(C)cc4cc3c2N)n1	i	58.8	i	i	i	i
CCCn1c(N)c(N2CCCCC2)c(=O)n(CC(=O)Nc2ccccc2C)c1=O	i	52.7	i	i	i	i
CC1=CCC2C(=O)N(c3ccc4ccccc4n3)C(=O)C2C1 (stereo unspecified)	i	i	i	i	i	62.0
COc1ccc2nc(CC(C)(C)CC(=O)O)c[n+]([O-])c2c1	i	i	i	i	i	i
CCC(c1nnnn1C1CCCCC1)N(Cc1ccco1)Cc1cc2ccc(OC)cc2[nH]c1=O (stereo unspecified)	i	84	i	i	i	95
C=CCOC(=O)CN1C(=O)c2ccccc2C1=O	nt	i	nt	i	i	61
COc1ccc(NC(=O)CN2CCC3(O)CCCCC3C2c2ccccc2OC)cc1 (stereo unspecified)	i	91	i	i	i	74
O=C1c2ccccc2C(=O)N1CCCc1nc2ccccc2c(=O)n1Cc1ccco1	i	i	i	i	i	i
CCCn1nnnc1SCC(=O)N1CCCc2ccccc21	i	i	i	i	i	82.6
Cc1cccc(CN2C(=O)N/C(=C/c3cc(C)n(-c4ccccn4)c3C)C2=O)c1	i	97.5	i	i	i	i
O=C(CN1CCN(c2ccccc2)CC1)Nc1ccc(OCc2ccccc2)cc1	i	i	i	i	i	i
CC(C)(C)c1ccc(C(=O)c2c[nH]c(C(=O)NCc3cccnc3)c2)cc1	nt	i	nt	i	i	i
C=CCn1c(SCC(=O)Nc2c(C)n(C)n(-c3ccccc3)c2=O)nc2sc(C)c(-c3ccccc3)c2c1=O	i	i	i	i	i	i
CC(=O)c1sc(NC(=O)C2COc3ccccc3O2)nc1C (stereo unspecified)	i	nt	i	nt	nt	nt
CCOc1ccc(C2C(C(=O)Nc3ccc(F)cc3)=C(C)Nc3nc(CCCO)nn32)cc1 (stereo unspecified)	i	62	i	i	i	i
Cc1ccc(Oc2cnc3ccccc3n2)cc1	i	i	i	i	i	i
SMILES	sEH inh	CYP2C9 inhib	sEH act	CYP2C9 activ	CYP2C19 activ	CYP2C19 inhib
CCOC(=O)C1C(c2ccccc2Cl)NC(=O)N(C)C1(O)C(F)(F)F (stereo unspecified)	i	i	i	i	i	i
COc1cc(C(C[N+](=O)[O-])c2c(-c3ccccc3)cc3ccccn23)cc(OC)c1OC (stereo unspecified)	i	59	i	i	i	i
C=CCN(CC=C)C(=O)Nc1cc(Cl)ccc1OC	i	i	i	2.7	i	85.1
N#Cc1ccc(CSc2nnc(NC(=O)CN3C(=O)C4CC=CCC4C3=O)s2)cc1 (stereo unspecified)	i	i	i	i	i	i
CSc1nc(N)nc(-c2cccs2)c1C#N	i	58	i	i	i	78
COc1cc2ncnc(NCc3ccc(C)cc3)c2cc1OC	i	i	i	i	i	62.6
O=Cc1ccc2noc(-c3ccc(Cl)cc3)c2c1	i	i	i	i	i	i
CC1CCC(Nc2nnnn2-c2ccccc2)CC1 (stereo unspecified)	i	i	i	i	i	i
O=C(CN1C(=O)c2ccccc2S1(=O)=O)NCCSCc1ccco1	nt	i	nt	i	i	i
CC(=O)c1c(C)nn(C(=O)N2CCOCC2)c1C	nt	i	nt	i	i	i
CCN(c1ccc(NC(=O)COC(=O)c2ccc(C)c(S(=O)(=O)N3CCOCC3)c2)cc1)C(C)C	i	i	i	i	i	i
Cc1ccc(SCC(=O)NCCC2=CCCCC2)cc1	i	51	i	i	i	60

Screening data from PubChem.
